# Screening results (PubChem BioAssay)
# In the library only some 8.3% were active in any assay of this set; here they are far more common.
# BCR signal inh = chronic active BCR signaling inhibition; ABC-DLBCL IkBa-CBG/CBR reporter, luminescence ratio, 4 h; Potency, µM (top dose mostly 46.1 µM), without a hit: top-dose activity change, negative = inhibition, usual class: inhibitors; 340,000 tested, 0.05% active; active = well fitted inhibition curve with a large enough effect in the signal ratio, with a control signal flat, not every such curve was filed as active; inconclusive = small, poorly fitted or top-dose-only effect, or effect the other way, or a change in a side signal; the % refers to the signal ratio;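 note: potency is the fitted concentration of half-maximal effect; plate controls were basal doxycycline-induced cells for no effect and cells given 10 µM MG132 for full effect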
#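 Doxycycline induced both beetle luciferases in TMD8 lymphoma cells; IKK-driven degradation limits the IkappaBalpha-fused green signal, while red luminescence normalises for cell number and nonspecific effects. Compounds tested up to 46 uM, 4 hrs.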
# SW480 rerep = induces DNA re-replication in SW480 colon adenocarcinoma cells; SW480 DNA re-replication, Hoechst DNA content imaging, 48 h; Potency, µM (top dose mostly 46.1 µM), inactives show at the top dose re-replication activation, hits mostly activators; 340,000 tested, 1.8% active; AID 624297; note: potency is the fitted concentration of half-maximal effect; % of control where 0% means no effect; nearly all actives have a fitted effect of over 55% in size
#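 DNA re-replication was detected as more nuclei of elevated Hoechst intensity after 48 hr exposure to compound (23 nL pinned per well of 250 cells).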
# Giardia killer = Giardia lamblia killing; Giardia lamblia trophozoite viability; activity change, % at 7.66 µM, hits read low; 340,000 tested, 0.15% active; AID 540267; in the data active = activity change below about -80%; inconclusive = between about -30% and that limit;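 note: parasites exposed to compound for two days anaerobically before the ATP read; % is set by controls: 0 for no effect and ±100 for the full control effect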
#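 Media and compound were dispensed first, then trophozoites at 100 cells/well; plates sat 48 hrs at 37 deg C without oxygen before ATP luminescence reagent was added and read after 15-30 min at room temperature.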
# RORgamma inh = ROR gamma (mouse) transcription inhibition | P51450 | Drosophila S2 Gal4-RORgamma UAS-luciferase reporter, 20 h | Potency, µM (titrated, usually from 53.6 µM), inactives show top-dose activity change, negative = inhibition, hits mostly inhibitors | 310,000 tested, 5.4% active; note: potency is the fitted concentration of half-maximal effect; % is set by controls: 0 for no effect and ±100 for the full control effect; nearly all actives have a fitted effect of over 60% in size
# Target sequence (P51450 whole entry, looked up, the tested form may be a part): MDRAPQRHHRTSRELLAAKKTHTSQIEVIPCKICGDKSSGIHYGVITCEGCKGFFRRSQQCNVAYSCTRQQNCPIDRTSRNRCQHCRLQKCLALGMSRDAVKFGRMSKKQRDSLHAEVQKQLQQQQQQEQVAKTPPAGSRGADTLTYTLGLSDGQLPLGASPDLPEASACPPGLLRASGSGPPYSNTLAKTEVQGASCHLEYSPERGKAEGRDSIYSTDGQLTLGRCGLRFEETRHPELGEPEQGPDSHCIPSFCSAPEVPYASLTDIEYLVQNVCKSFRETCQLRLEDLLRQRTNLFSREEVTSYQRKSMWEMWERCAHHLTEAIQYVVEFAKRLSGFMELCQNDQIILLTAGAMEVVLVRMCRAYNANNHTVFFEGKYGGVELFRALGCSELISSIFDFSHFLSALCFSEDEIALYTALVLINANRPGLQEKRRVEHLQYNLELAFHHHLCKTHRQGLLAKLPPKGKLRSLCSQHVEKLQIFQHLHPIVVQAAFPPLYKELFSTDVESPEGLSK
#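 Stable Schneider cell line, Gal4 DNA-binding domain fused to ROR gamma, UAS-luciferase. Cmpd 1 hr RT → CuSO4 700 uM final → 20 hr RT → luciferase reagent 10 min → luminescence.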
# Gal4-VP16 FLuc = counter-screen for ROR gamma inhibitors: Gal4-VP16 reporter; 310,000 tested, 3.5% active; AID 2546; Drosophila S2 Gal4-VP16 UAS-luciferase, luminescence, 20 h; Potency, µM (titrated, usually from 53.6 µM), for inactives: at the highest dose activity, negative = inhibition, hits mostly inhibitors;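 note: Gal4-VP16 expression switched on by copper sulfate through the metallothionein promoter; potency is the fitted concentration of half-maximal effect; % is set by controls: 0 for no effect and ±100 for the full control effect; nearly all actives have a fitted effect of over 50% in size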
# MCF10A rerep = induces DNA re-replication in MCF 10a normal breast cells | MCF 10A DNA re-replication, Hoechst nuclear intensity, 48 h | Potency, µM (series often up to 46.1 µM), inactives show at the top dose activity, positive = re-replication, usual class: activators | 350,000 tested, 2.9% active; note: potency is the fitted concentration of half-maximal effect; % of control where 0% means no effect; nearly all actives have a fitted effect of over 50% in size
# Active calls of the source: *; ? = inconclusive; . = no result shown; [ ] = dose if it differs, or a comment. Unless noted, calls come from the whole dose curve; as a rule, active = well fitted curve in the direction sought with a large enough effect; inconclusive = small, poorly fitted or top-dose-only effect, or another doubt; inactive = no such curve, though single readings can be large; an effect the other way counts as inactive or inconclusive.
SMILES,BCR signal inh,SW480 rerep,Giardia killer,RORgamma inh,Gal4-VP16 FLuc,MCF10A rerep
Cc1c(C)n(Cc2ccccc2)c2ccc(C(=O)OCCN(C)C)cc12,?,?,0,?,-7%,?
N=C1C(c2ccccc2)=C(O)CN1c1ccc2c(c1)OCO2,6%,2%,-9,16%,-5%,16µM*
CCOc1ccc(N2CC(C(=O)Nc3cccc(C(=O)NC4CC4)c3)CC2=O)cc1 (configuration not stated),-8%,-7%,9,.,.,-6%
CCOc1ccccc1C(=O)Nc1ccccc1C(N)=O,-25%,-5%,1,?,-15%,4%
CCCCCc1ccc(-c2ccc(/C=C/C(=O)O)cc2)nc1,?,-4%,?,-38%[10 µM],?,?
Cc1ccc(Cn2c(CO)cnc2SCC(=O)Nc2ccc(C)c(Cl)c2)cc1,.,.,22,.,.,.
Cc1ccc(C(O)c2nccn2C)o1 (configuration not stated),6%,10%,14,-6%,-27%,5.8µM*
Cc1ccc(CSc2nc3c(c(N(C)C)n2)CCCC3)cc1,1%,15µM*,17,?,-6%[0.365 µM],13µM*
Cc1ccc(-c2cc(-c3n[nH]c(=S)o3)c3ccccc3n2)cc1,?,1%,-5,7.1µM*,4.5µM*,?
COc1cc(OC)cc(C(=O)NC(=S)Nc2ccc3c4c(cccc24)CC3)c1,1%,2%,-10,?,5.6µM*,2%
Cc1ccc(C)c(OCC(=O)O/N=C(\N)c2ccccn2)c1,-12%,-5%,21,15%,5%,10µM*
Cc1cc(C)c2c(=N)c3ccccc3n(CCCCCCCCn3c4ccccc4c(=N)c4c(C)cc(C)nc43)c2n1,.,23µM*,-6,.,.,?
COc1c(Cl)cc(C(=O)Nc2ccccc2C(=O)O)cc1Cl,?,1%,-17,?,-16%,2%
CC1C/C(=N/N2C(=O)CSC2=S)CC(C)(C)C1 (configuration not stated),-7%,-1%,-4,10µM*,-8%,0%
CCOC(=O)C1=C(C)N(CCCC(=O)O)C(=O)NC1c1ccc(Cl)cc1 (configuration not stated),1%,-45%,-14,12%,8%,-3%
S=C1N(c2ccccc2)CN(C2CCCCC2)CN1c1ccccc1,-9%,-1%,3,11µM*,20µM*,0%
O=C(CCc1ccccc1)Nc1nnc(-c2ccc3c(c2)CCCC3)o1,?,-16%,4,14µM*,?,16%
NC(=O)c1oc2ccccc2c1NC(=O)c1nc2ccccc2s1,?,17%,-1,?,12%,12%
COc1cc(NC(=S)NC(C)(C)C)c(OC)cc1Cl,-3%,3%,4,5µM*,?,?
O=C(CCS(=O)(=O)Cc1ccccc1)Nc1ncc([N+](=O)[O-])s1,1%,23µM*,?,7.9µM*,?,?
CC(NC(=S)N1CCOCC1)c1ccccc1 (configuration not stated),0%,0%,5,-3%,1%,3%
CNC(=O)NC(=O)CSc1cccc(C(F)(F)F)c1,-1%,11%,-12,14%,4%,21µM*
CCc1ccc(OCC2c3cc(OC)c(OC)cc3CCN2C(=S)NC)cc1 (configuration not stated),?,?,4,11µM*,6%,?
COC(=O)c1cc(OC)c(OC)cc1NC(=S)Nc1cc(Cl)ccc1OC,?,-2%,-14,1.3µM*,1.4µM*,-1%
CC(NC(=O)c1c(O)c2ccccc2n(C)c1=O)c1ccccc1 (configuration not stated),?,23µM*,13,-20%,?,18%
SMILES,BCR signal inh,SW480 rerep,Giardia killer,RORgamma inh,Gal4-VP16 FLuc,MCF10A rerep
NCC1CC2c3ccccc3C1c1ccccc12 (configuration not stated),?,23µM*,-3,2%,-1%,13%
O=S1(=O)c2ccc(Br)cc2N2CCC[C@@H]2CN1Cc1ccc(Cl)cc1,.,?,17,.,.,?
CCN(CC)CCSc1nnc2c3cc(F)ccc3n(Cc3ccccc3)c2n1,5%,?,5,-18%,-7%,?
O=C(NC(=S)Nc1ncc(Br)cc1Br)c1cncc(Br)c1,.,-2%,-3,6.3µM*,?,-5%
COc1ccc(N(CC(=O)Nc2ccc(C)cc2)S(=O)(=O)c2c(C)noc2C)cc1,0%,-4%,-4,7%,-5%,0%
CCCCCCOC1(c2ccccc2)OC(=O)c2ccccc21 (configuration not stated),?,-4%,-7,-14%,-7%,12%
O=C1c2ccccc2-c2nc3ccccc3cc21,?,-1%,-3,?,-27%,-9%
O=C(Nc1nc(-c2ccccc2)cs1)c1ccco1,?,-5%,-5,26%,-2%,1%
CCOC(=O)c1c(C)[nH]c(C)c1C(=O)COC(=O)c1cccnc1OCC,-11%,5%,21,.,.,9%
N#C/C(=C(/O)c1ccco1)c1nc2ccccc2[nH]1,?,-15%,-8,7.1µM*,?,-22%
CCc1ccc(CN(Cc2cccnc2)C(=O)/C=C/c2ccc(OC)cc2)cc1,0%,16%,20,24%,6%,18µM*
Cc1ccc(NP(=O)(Nc2ccc(C)cc2)Nc2ccc(C)cc2)cc1,-3%,?,-9,12%,-15%,21%
CCCC(=O)NC(=S)Nc1cccc(C(C)=O)c1,-1%,-1%,-14,10µM*,?,1%
COC(=O)c1cc(C(=O)Nc2nnc(CC(C)(C)C)s2)cc([N+](=O)[O-])c1,1%,-4%,-8,8.9µM*,8.9µM*,?
CC(=O)N(\C=C/C=C/C=C1\Sc2ccccc2C1=O)c1ccccc1,?,-1%,16,-27%,9%,15µM*
Fc1ccccc1-n1cc(-c2ccccc2)[nH]c1=S,7%,-4%,3,2.5µM*,16µM*,0%
FC(F)Oc1ccc(-c2c[n+]3c(n2-c2ccccc2)CCCCC3)cc1,-15%,-4%,-1,9%,-1%,14%
Cc1noc(/C=C/Nc2ccc(F)cc2F)c1[N+](=O)[O-],0%,-3%,-5,?,-6%,-4%
CC(C)CNC(=S)N1CCC(Cc2ccccc2)CC1,-1%,16%,0,10µM*,?,5%
COc1ccc(CCNC(=S)Nc2cccc(C)c2)cc1,?,-3%,-23,7.1µM*,10µM*,0%
O=[N+]([O-])c1ccc(-c2nc(C(Cl)Cl)c3ccccc3n2)cc1,?,?,-91*,-40%,-22%,?
